Experimental data taken from PubChem BioAssay (NCATS).
“And” between values parts separate entries of the source, which are not always exact repeats. Equal values may be shown once. Records with an inconclusive call do not appear. Where a call stands in place of a potency, no number is given. Values without a mark were called inactive. The source made the active and inactive calls. Unless noted, the call rests on the fitted dose curve; in most records, active means well fitted curve in the direction sought with a large enough effect; inconclusive means small, poorly fitted or top-dose-only effect, or another doubt; inactive means no such curve, though single readings can be large; an effect the other way counts as inactive or inconclusive.

Experiments:
[1] = biological target: Cellular tumor antigen p53 (Homo sapiens) (UniProt P04637); assay: Primary qHTS for small molecule compounds that upregulate eGFP-tagged delta133p53alpha (in N-terminal) cells. (AID 2060322); settings: NCI-H358 eGFP-delta133p53alpha fluorescence, 24 h; activation: active compounds read high; further: nearly all actives have a fitted effect of over 75% in size; further: potency means the concentration at half of the fitted maximal effect;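 on activation: cells pre-induced with doxycycline then dosed without doxycycline; series mostly up to about 56 µM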
Sequence of Cellular tumor antigen p53 (Homo sapiens) (P04637 whole entry, looked up): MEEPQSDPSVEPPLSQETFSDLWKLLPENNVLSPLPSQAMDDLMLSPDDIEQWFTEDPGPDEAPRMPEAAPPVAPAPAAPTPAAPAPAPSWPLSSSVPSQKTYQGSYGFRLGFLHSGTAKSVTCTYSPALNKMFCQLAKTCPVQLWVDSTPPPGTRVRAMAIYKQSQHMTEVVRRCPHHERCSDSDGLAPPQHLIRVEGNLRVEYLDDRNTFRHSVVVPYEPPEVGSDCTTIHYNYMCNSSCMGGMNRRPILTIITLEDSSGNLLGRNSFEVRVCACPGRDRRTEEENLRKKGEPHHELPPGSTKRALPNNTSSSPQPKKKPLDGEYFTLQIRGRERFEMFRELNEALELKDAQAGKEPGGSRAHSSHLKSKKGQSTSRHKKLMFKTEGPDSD
Summary of the method: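 NCI-H358 cells pre-induced 24 h with 10 ng/ml doxycycline for eGFP-delta133p53alpha, plated dox-free and exposed 24 h at 37C to titrated compounds. Fixed, Hoechst-stained; gated GFP peak intensity by laser scanning cytometry, normalized to DMSO (0%) and 57.5 uM 5-azacytidine (100%).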

[2] = biological target: Cellular tumor antigen p53 (Homo sapiens) (UniProt P04637); assay: Primary qHTS for small molecule compounds that upregulate eGFP-tagged delta133p53alpha (in C-terminal) cells. (AID 2060324); further: potency means the concentration at half of the fitted maximal effect
Summary of the method: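 Concentration-response screen: compounds titrated onto pre-induced NCI-H358 D133p53a-eGFP cells, incubated one day, fixed with 3.5% PFA. Per-cell GFP peak intensity was gated, then normalized against intraplate controls.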

[3] = biological target: Aldehyde dehydrogenase, mitochondrial (Homo sapiens) (UniProt P05091); assay: qHTS for Inhibitors of the Aldehyde Dehydrogenase Family (ALDH2) Validation screens (AID 2061302; active means well fitted inhibition curve with a large enough effect; title and protocol of this record describe different tests)
[4] = biological target: Retinaldehyde dehydrogenase 3 (Homo sapiens) (UniProt P47895); assay: qHTS for Inhibitors of the Aldehyde Dehydrogenase Family (ALDH1A3) Validation screen (AID 2061312); further: nearly all actives have a fitted effect of over 45% in size
[5] = BET inhibitor-based combinations targeting novel dependencies in MECOM-rearranged (r) AML: SET-2 cell line (AID 2202231); settings: SET-2 AML cells viability, CellTiter-Glo luminescence, 48 h; viability: active compounds read low, concentration not given here; further: nearly all actives have a fitted effect of over 35% in size; further: potency means the concentration at half of the fitted maximal effect
Summary of the method: (§1)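 Viability of cells (500 per well) is scored by luminescent CellTiter-Glo at 48 hr post-dosing. Eleven-point titrations are normalized to DMSO and empty controls and reduced to AUC values.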

[6] = BET inhibitor-based combinations targeting novel dependencies in MECOM-rearranged (r) AML: OCI-AML3 cell line (AID 2202232); settings: Potency: OCI-AML3 viability; further: nearly all actives have a fitted effect of over 35% in size; further: potency means the concentration at half of the fitted maximal effect
Summary of the method: as §1

[7] = BET inhibitor-based combinations targeting novel dependencies in MECOM-rearranged (r) AML: MV-4-11 cell line (AID 2202233); further: nearly all actives have a fitted effect of over 45% in size; further: potency means the concentration at half of the fitted maximal effect
Summary of the method: (§2)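 Using pin-tool transfer, drugs were added in 11 doses to cells (500/well), incubated 48 hr, and assessed with CellTiter-Glo. Z-AUC is a mean-centring transformation applied separately to each screened line.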

[8] = BET inhibitor-based combinations targeting novel dependencies in MECOM-rearranged (r) AML: HNT-34 cell line (AID 2202234); further: nearly all actives have a fitted effect of over 35% in size; further: potency means the concentration at half of the fitted maximal effect
Summary of the method: as §2

[9] = BET inhibitor-based combinations targeting novel dependencies in MECOM-rearranged (r) AML: UCSD-AML1 cell line (AID 2202235); further: nearly all actives have a fitted effect of over 40% in size; further: potency means the concentration at half of the fitted maximal effect
Summary of the method: as §2

[10] = BET inhibitor-based combinations targeting novel dependencies in MECOM-rearranged (r) AML: AML-191 cell line (AID 2202236; further: nearly all actives have a fitted effect of over 35% in size; further: potency means the concentration at half of the fitted maximal effect)
Summary of the method: as §1

[11] = BET inhibitor-based combinations targeting novel dependencies in MECOM-rearranged (r) AML: AML-194 cell line (AID 2202237; further: nearly all actives have a fitted effect of over 40% in size; further: potency means the concentration at half of the fitted maximal effect)
Summary of the method: as §1

Compound | activation [1] | Potency [2] | Potency [3] | Potency [4] | viability [5] [%] | Potency [6] | Potency [7] | Potency [8] | Potency [9] | Potency [10] | Potency [11] | Potency [1] | Potency [5]
Nc1nc2c(ncn2COCCO)c(=O)[nH]1 | 6.69% and 13.1% | inactive | inactive | inactive | 125 | inactive | inactive | inactive | inactive | inactive | inactive | – | –
CCCCS(=N)(=O)CCC(N)C(=O)O (stereo not drawn) | -49.8% | inactive | inactive | inactive | 120 | 9.59 µM (active) | 21.5 µM (active) | inactive | inactive | inactive | inactive | – | –
NS(=O)(=O)c1cc2c(cc1Cl)NC=NS2(=O)=O | -10% and -6.71% and -22.3% | inactive | inactive | inactive | 111 | inactive | inactive | inactive | inactive | inactive | inactive | – | –
Nc1ncn([C@@H]2O[C@H](CO)[C@@H](O)[C@H]2O)c(=O)n1 | – | 21.3 µM (active) | inactive | inactive | – | 5.9 µM (active) | 3.32 µM (active) | 4.68 µM (active) | 4.68 µM (active) | 5.25 µM (active) | 16.6 µM (active) | 1.69 µM (active) | 1.05 µM (active)
CCCN(CCC)C(=O)C(CCC(=O)O)NC(=O)c1ccccc1 (stereo not drawn) | -4.18% and 0.787% | inactive | inactive | inactive | 109 | inactive | inactive | inactive | inactive | inactive | inactive | – | –
Cc1cnc(C(=O)NCCc2ccc(S(=O)(=O)NC(=O)NC3CCCCC3)cc2)cn1 | -31.3% and -14.1% and 0.362% | inactive | inactive | inactive | 105 | inactive | inactive | inactive | – | inactive | inactive | – | –
CCOC(=O)C(C)Oc1cccc2c(=O)n(CC(=O)Nc3ccc4c(c3)OCCO4)ccc12 (stereo not drawn) | -0.568% and 16.2% | inactive | inactive | inactive | 114 | 3.72 µM (active) | 3.32 µM (active) | inactive | – | inactive | inactive | – | –
Nc1ncnc2c1ncn2[C@@H]1O[C@H](CO)[C@@H](O)[C@H]1O | 6.69% and -13% | inactive | inactive | inactive | 126 | inactive | inactive | inactive | inactive | inactive | inactive | – | –
CC(C(=O)O)c1cccc(C(=O)c2ccccc2)c1 (stereo not drawn) | 8.47% and 8.5% and -11% | inactive | inactive | inactive | 117 | inactive | inactive | inactive | – | inactive | inactive | – | –
CCOC(=O)C(C)(C)Oc1ccc(Cl)cc1 | 14.3% and -37.9% and -27.7% | inactive | inactive | inactive | 112 | inactive | inactive | inactive | inactive | inactive | inactive | – | –
Cc1ccc(C(=O)Nc2ccc(S(=O)(=O)O)c3cc(S(=O)(=O)O)cc(S(=O)(=O)O)c23)cc1NC(=O)c1cccc(NC(=O)Nc2cccc(C(=O)Nc3cc(C(=O)Nc4ccc(S(=O)(=O)O)c5cc(S(=O)(=O)O)cc(S(=O)(=O)O)c45)ccc3C)c2)c1 | -19.3% and -10.7% and -18.3% | inactive | inactive | inactive | 108 | inactive | inactive | inactive | inactive | – | – | – | –
NCCS(=O)(=O)O | -4.87% and 12% | inactive | inactive | inactive | 125 | inactive | inactive | inactive | inactive | inactive | inactive | – | –
COC(=O)Nc1nc2ccc(C(=O)c3cccs3)cc2[nH]1 | -4.18% | inactive | inactive | inactive | – | 0.0934 µM (active) | 0.118 µM (active) | 0.0833 µM (active) | – | 0.0661 µM (active) | 0.332 µM (active) | – | 0.209 µM (active)
CC(C)NCC(O)c1ccc(NS(C)(=O)=O)cc1 (stereo not drawn) | -72.6% | inactive | inactive | inactive | 116 | inactive | inactive | inactive | inactive | – | inactive | – | –
CCC(C)N(C)C(=O)c1cc2ccccc2c(-c2ccccc2Cl)n1 (stereo not drawn) | 12.4% and -31.8% | inactive | inactive | inactive | 102 | inactive | inactive | inactive | inactive | inactive | inactive | – | –
